Assay outcomes as filed in PubChem BioAssay.
PLCb3 inh: blocks human PLC-beta3 enzyme activity; Q01970; Purified PLC-beta3, fluorogenic substrate, fluorescence; inhibition, % at 12.2 µM; hit rate 0.18% among 370,000; AID 720704; in the data active means inhibition above about 11%;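 further: 0% = median of compound wells on plate and 100% = full blocker control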
ADAM17 inh: inhibitors of human ADAM17 | inhibition, % at 6.95 µM | hit rate 0.83% among 370,000 | P78536 | recombinant ADAM17, EDANS/DABCYL FRET peptide cleavage;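 active means inhibition above the mean of compounds lying between control limits plus 3 SD, set per campaign, cut at about 8.5% in these data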;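 further: 0% = DMSO-only wells as the low control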
KLK7 zymogen act: activates the human kallikrein-7 zymogen; P49862; purified proKLK7, EDANS-DABCYL substrate fluorescence; 100% is mature enzyme control, 0% vehicle; AID 652039; hit rate 0.9% among 370,000; activation, % at 7 µM;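 active means activation above the mean of all tested compounds plus 3 SD, computed per campaign excluding outliers beyond control limits, cut at about 13% in these data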
PLC-gamma1 inh: inhibitors of human phospholipase C gamma1. inhibition, % at 12.2 µM. purified PLC-gamma1, fluorogenic substrate, fluorescence. P19174. hit rate 0.84% among 370,000
Target sequence (P19174 whole entry, looked up): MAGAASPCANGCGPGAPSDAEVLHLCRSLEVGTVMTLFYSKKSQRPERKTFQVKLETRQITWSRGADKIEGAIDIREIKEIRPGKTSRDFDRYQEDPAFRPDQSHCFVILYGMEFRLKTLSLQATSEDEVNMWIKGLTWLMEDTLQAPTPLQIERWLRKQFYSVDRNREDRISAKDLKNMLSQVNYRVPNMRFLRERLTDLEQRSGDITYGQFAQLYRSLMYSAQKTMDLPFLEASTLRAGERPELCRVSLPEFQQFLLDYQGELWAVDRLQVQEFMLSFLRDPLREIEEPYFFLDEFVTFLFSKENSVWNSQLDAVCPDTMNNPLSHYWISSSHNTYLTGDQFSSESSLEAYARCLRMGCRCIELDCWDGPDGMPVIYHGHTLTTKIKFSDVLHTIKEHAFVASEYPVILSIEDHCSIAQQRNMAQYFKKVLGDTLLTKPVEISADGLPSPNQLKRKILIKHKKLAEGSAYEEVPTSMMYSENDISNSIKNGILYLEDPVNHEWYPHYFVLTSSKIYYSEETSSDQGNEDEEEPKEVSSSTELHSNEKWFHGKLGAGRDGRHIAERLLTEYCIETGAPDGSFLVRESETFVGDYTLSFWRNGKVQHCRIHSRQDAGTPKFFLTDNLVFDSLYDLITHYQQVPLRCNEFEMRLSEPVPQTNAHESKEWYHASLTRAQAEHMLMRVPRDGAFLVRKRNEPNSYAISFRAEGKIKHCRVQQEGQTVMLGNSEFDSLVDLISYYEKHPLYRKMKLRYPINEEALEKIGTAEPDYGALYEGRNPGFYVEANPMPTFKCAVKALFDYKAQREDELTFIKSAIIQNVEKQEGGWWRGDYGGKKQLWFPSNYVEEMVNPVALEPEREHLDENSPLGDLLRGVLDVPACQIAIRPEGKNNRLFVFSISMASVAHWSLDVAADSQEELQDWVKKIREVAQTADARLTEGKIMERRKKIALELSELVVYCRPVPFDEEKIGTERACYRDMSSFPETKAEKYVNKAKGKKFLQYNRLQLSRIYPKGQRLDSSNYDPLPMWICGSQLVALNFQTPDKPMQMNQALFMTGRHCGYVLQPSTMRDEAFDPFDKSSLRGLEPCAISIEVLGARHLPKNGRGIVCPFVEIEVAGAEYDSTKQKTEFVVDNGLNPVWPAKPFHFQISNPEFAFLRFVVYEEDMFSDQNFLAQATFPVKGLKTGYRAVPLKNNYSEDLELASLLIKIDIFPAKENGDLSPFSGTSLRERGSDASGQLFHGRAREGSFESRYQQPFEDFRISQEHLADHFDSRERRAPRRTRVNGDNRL
ADAM10 inh: inhibits human ADAM10 | O14672 | recombinant ADAM10, EDANS/DABCYL FRET peptide cleavage, 3 h | inhibition, % at 7 µM | hit rate 0.62% among 370,000 | AID 720582;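 active means inhibition above a per-campaign cutoff equal to the mean of compounds falling between control-based bounds plus 3 SD, cut at about 20% in these data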;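 further: 0% = DMSO wells while the 100% control is not disclosed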
PLCgamma1 ctr: counter-screen for PLC-beta3 inhibitors: inhibitors of human PLC-gamma1. shares compounds with PLC-gamma1 inh. purified PLC-gamma1, fluorogenic substrate, fluorescence. inhibition, % at 12.3 µM. hit rate 3.1% among 3,300. AID 743258
PLCb3 confirm: human PLC-beta3 inhibition, confirmation | hit rate 1% among 3,300 | purified PLC-beta3, fluorogenic substrate fluorescence | shares compounds with PLC-gamma1 inh | inhibition, % at 12.3 µM; in the data active means inhibition above about 11%
Numbers without * were called inactive; . = no result shown. In the library only some 2.9% were active in any assay of this set; here they are far more common. Unless noted, no stated cut-off is given here; in the data, active means inhibition above about 9.5%; inactive means the rest.

SMILES | PLCb3 inh | ADAM17 inh | KLK7 zymogen act | PLC-gamma1 inh | ADAM10 inh | PLCgamma1 ctr | PLCb3 confirm
Cn1c(CSCc2ccccc2Cl)nnc1SCC(=O)Nc1nccs1 | 0 | -4 | 1 | 15* | 6 | -3 | -1
CSc1nnc(-c2cc(C)on2)n1-c1ccccc1 | -3 | -1 | 0 | 11* | -10 | 0 | 2
CCNC(=O)Nc1ccc2c(c1)C(=O)N(C)[C@H]1CC[C@H](CC(=O)N[C@H](C)c3ccccc3)O[C@@H]1CO2 | 7 | -7 | 0 | 9.5* | 16 | 11* | 12*
C=CCN(CC#CC1=CCCCC1)CC1CC1 | 1 | 2 | 0 | -1 | -66 | . | .
O=C(N/N=C/c1c(F)c(F)c(F)c(F)c1F)c1cc(-c2ccccc2)nc2ccccc12 | 2 | 3 | 1 | 14* | 4 | -7 | -2
O=C(NC1CCC1)c1ccc(C#CC2CC2)c[n+]1[O-] | -5 | -5 | 0 | -3 | -11 | . | .
CC(C)(C)OC(=O)n1ccc2ccc(-c3ccc4cc[nH]c4c3)cc21 | -45 | -43 | -4 | -25 | -128 | . | .
O=C1CCC2(CCC(c3ccccc3)CC2)N1CCCO (stereo not given) | 0 | -2 | 0 | 2 | -8 | . | .
O=C(c1cccc(C(F)(F)F)c1)N1CCOC12CCN(c1ncc(C(F)(F)F)cc1Cl)CC2 | 2 | 8 | 0 | 11* | 9 | -5 | -3
CN(Cc1ccccc1)C(=O)c1cccc(NC(=O)Cc2ccc(NC(=O)C3CCCN(C(=O)CCc4ccccc4)C3)cc2)c1 (stereo not given) | -2 | 1 | 0 | -1 | 3 | . | .
CN(C(=O)c1cccc(NC(=O)Cc2cccc(NC(=O)C3CCN(C(=O)C4CC4)CC3)c2)c1)C1CCC1 | 1 | -7 | 0 | 2 | -12 | . | .
C[C@H]1CN([C@@H](C)CO)C(=O)c2cc(Br)cnc2O[C@H]1CN(C)Cc1ccc(Oc2ccccc2)cc1 | 2 | 5 | 0 | 1 | 9 | . | .
COc1cccc(/C=N\N2CCN(c3ccc(C)cc3)CC2)c1O | 1 | 0 | 0 | 1 | 4 | . | .
Cn1cnnc1Sc1ccc(C(=O)NCCC23CC4CC(CC(C4)C2)C3)cc1[N+](=O)[O-] | 3 | 6 | 1 | 9.5* | 14 | -2 | -4
COC(=O)C1CN(CC(C)C)CCS(=O)(=O)N1Cc1ccc(Cl)cc1 (stereo not given) | 4 | 1 | 1 | 1 | 12 | . | .
Cc1cc(C)n(CCc2nc(-c3ccc(F)cc3)cs2)n1 | 1 | -3 | 0 | -2 | -3 | . | .
CN(C)S(=O)(=O)NC(c1ccccc1)c1ccccc1 | 7 | 4 | 0 | 12* | 4 | -4 | 1
CCC1C(=O)N(C)CCc2ccccc21 (stereo not given) | 4 | 4 | 0 | 12* | 5 | 5 | -2
O=C(c1ccc([N+](=O)[O-])o1)N1CCN(c2nc3c(F)cc(F)cc3s2)CC1 | 1 | -1 | 1 | 15* | 2 | -2 | 1
CC(=O)N1CCc2c1cccc2S(=O)(=O)NC(CC(C)C)C(=O)Nc1ccccc1C (stereo not given) | 2 | -3 | 0 | 1 | 4 | . | .
Cc1ccc(Cn2cc(CN3[C@@H](CC(C)C)COc4cccc(F)c4S3(=O)=O)nn2)cc1 | 0 | -3 | 0 | 1 | -4 | . | .
O=C(CNCc1ccc(Cl)cc1)Nc1ccc2c(c1)OCCO2 | 1 | 0 | 0 | 10* | -5 | -6 | 1
COC(=O)c1ccc(C(c2c(C)n(C)n(-c3ccccc3)c2=O)c2c(C)n(C)n(-c3ccccc3)c2=O)cc1 | 9 | 3 | 0 | 12* | 9 | 2 | 5
O=c1c2cc3cc4c(cc3nc2ncn1Cc1cccnc1)OCO4 | -42 | -108 | 0 | -32 | -360 | . | .
O=C(OCc1cn(Cc2c(F)cccc2F)nn1)N1CCOCC1 | 2 | -5 | 0 | 3 | -7 | . | .
SMILES | PLCb3 inh | ADAM17 inh | KLK7 zymogen act | PLC-gamma1 inh | ADAM10 inh | PLCgamma1 ctr | PLCb3 confirm
CCCCCCCCCC(=O)N/N=C/c1ccc(C)s1 | 4 | 7 | 0 | 10* | 16 | -8 | -7
O=C1CC(SCCO)C(=O)N1c1ccc(Oc2ccccc2)cc1 (stereo not given) | 3 | 8 | 0 | 15* | 1 | -43 | 3
CC(C)C[C@H]1COc2cccc(F)c2S(=O)(=O)N1Cc1cn(CCC2OCCO2)nn1 | -1 | -3 | 0 | 1 | 0 | . | .
COc1ccc(NC(=O)c2cc(-c3cc(F)ccc3OCC3CCCO3)n[nH]2)cc1OC (stereo not given) | 3 | 7 | 0 | 12* | 13 | -2 | 0
C[C@H](CCC(=O)N(c1ccccc1)c1ccccc1)CC1CCCCC1 | 3 | 0 | 1 | -1 | -1 | . | .
NC1=C(Cl)C(=O)c2ccc(S(N)(=O)=O)cc2C1=O | 3 | -4 | -1 | 16* | -9 | 19* | -1
CCCCNC(=O)COC(=O)CCC(=O)c1ccc(F)cc1 | 4 | 3 | 0 | 6 | 9 | . | .
CCOC(=O)c1ccc(NC(=O)N2CCN(S(C)(=O)=O)CC2)cc1 | 4 | 0 | -1 | 12* | 3 | -7 | -3
COc1ccccc1C(=O)N1CC(=O)Nc2ccc(F)cc2C1c1ccccc1 (stereo not given) | 3 | 8 | 0 | 9.6* | -1 | -10 | -2
CCC12CN3CC(CC)(CN(C1)C3c1ccc([N+](=O)[O-])o1)C2=O (stereo not given) | 7 | -4 | 0 | 11* | -4 | -4 | 0
CCCn1c(SCC(=O)NCC)nc2sc3c(c2c1=O)CCC3 | -7 | -6 | 0 | 9.6* | -5 | 7 | 2
COC(=O)c1cc2c(c3c4cc(F)ccc4n(S(=O)(=O)c4cccc(C)c4)c13)C(=O)N(Cc1ccc(C(F)(F)F)cc1)C2 | -8 | -3 | 1 | -5 | -2 | . | .
COc1ccc(N(C)C(=O)CCS(=O)(=O)c2cccc3nonc23)cc1 | 11* | 6 | 0 | 8 | 8 | -4 | 0
O=C(N/N=C/c1cccnc1)C12CC3CC(CC(C3)C1)C2 | 5 | 1 | 0 | 0 | 2 | . | .
CC(C)Cn1c(SCC(=O)N2CCN(C(=O)c3ccco3)CC2)nc2ccccc2c1=O | -2 | 2 | 0 | 0 | -1 | . | .
C#CCNC(=O)CSCc1nc(-c2ccc(OCC)cc2)oc1C | 1 | -6 | . | -1 | -8 | . | .
COc1ccc(C(=O)Nc2ccc(S(=O)(=O)N3CCCCC3C)cc2)c(OC)c1OC (stereo not given) | 12* | 6 | 0 | 10* | 10 | 3 | -1
Cc1ccc([C@H]2N[C@]3(CCCN(Cc4ccco4)C3=O)[C@H]3C(=O)N(Cc4ccccc4)C(=O)[C@@H]23)cc1 | 3 | 3 | 0 | 12* | 0 | 0 | -4
C=CCNc1ncnc2c1ncn2[C@H]1CN(Cc2cccs2)C[C@@H](CO)O1 | 2 | 7 | 0 | 4 | -1 | . | .
CC(COc1ccc(C#N)c(F)c1)CN1CCC(C(O)(c2ccccc2)c2ccccc2)CC1 (stereo not given) | 1 | 2 | 0 | 2 | 2 | . | .
